About 83,000 compounds went through this panel and 20% of them were active in at least one assay; those are over-represented in the sample as a whole.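 Note: values are percent growth. 100 is the growth of untreated cells, values between 100 and 0 indicate rising inhibition; between -100 and 0 indicates cell death.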 Values without a mark were called inactive. Active and inactive are the calls of the source. Rule for the calls: active = growth percent below 10; inactive = the rest.
Legend:
Assay in all cases: NCI-60 one-dose screen, 48 h (100 = growth as untreated, 0 = no growth, -100 = all killed)
[1] = tested on: NCI-H226 lung; details: 10 µM unless noted
[2] = tested on: NCI-H322M lung; details: 10 µM unless noted
[3] = tested on: MALME-3M melanoma; details: 10 µM unless noted
[4] = tested on: SNB-75 CNS; details: 10 µM unless noted
[5] = tested on: SK-MEL-2 melanoma; details: 10 µM unless noted
[6] = tested on: TK-10 renal; details: 10 µM unless noted
[7] = tested on: SR leukemia; details: 10 µM
[8] = tested on: OVCAR-5 ovarian; details: 10 µM unless noted
[9] = tested on: OVCAR-4 ovarian; details: 10 µM unless noted
[10] = tested on: SK-OV-3 ovarian; details: 10 µM unless noted
[11] = tested on: NCI/ADR-RES ovarian; details: 10 µM unless noted
[12] = tested on: HOP-62 NSCLC; details: 10 µM unless noted
[13] = tested on: HOP-92 NSCLC; details: 10 µM unless noted
[14] = tested on: NCI-H522 lung; details: 10 µM unless noted
[15] = tested on: A549/ATCC NSCLC; details: 10 µM unless noted
[16] = tested on: COLO 205 colon; details: 10 µM
[17] = tested on: EKVX NSCLC; details: 10 µM unless noted
[18] = tested on: ACHN renal; details: 10 µM unless noted
[19] = tested on: IGROV1 ovarian; details: 10 µM

SMILES	growth [1]	growth [2]	growth [3]	growth [4]	growth [5]	growth [6]	growth [7]	growth [8]	growth [9]	growth [10]	growth [11]	growth [12]	growth [13]	growth [14]	growth [15]	growth [16]	growth [17]	growth [18]	growth [19]
OB([O][Hg][c]1ccccc1)[O][Hg][c]1ccccc1	54.9%	-22.4% (active)	-88.1% (active)	-56% (active)	-74.9% (active)	-94.5% (active)	-15.2% (active)	-64% (active)	7.38% (active)	-62.7% (active)	-18.2% (active)								
CC(=O)Nc1ccc(C=C2C(=O)NC(=O)NC2=O)cc1	101%	104%		84.2%	109%	107%	95.7%		107%	105%	108%	103%	91.5%	104%	100%	106%	106%	109%	107%
O1[As]2O[As]3O[As]1O[As](O2)O3	0.918% (active)	38.2%	-15% (active)	-0.103% (active)	-34.8% (active)			18.7%	26.1%	38%	13.8%		-24.4% (active)	-63.4% (active)			5.14% (active)	28%	14.6%
O=C(Nc1ccc(S(=O)(=O)F)cc1)Oc1ccccc1	99.5%	94.8%	101%	85.5%	107%	96.5%	99.9%	102%	97%	102%	103%				97.2%			106%	99.1%
C[C@@H]1O[C@@H](O[C@H]2CC[C@@]3(C)[C@H](CCC4[C@@H]3C(O)C[C@]3(C)[C@@H](c5ccc(=O)oc5)CC[C@]43O)C2)[C@H](O)[C@H](O)[C@H]1O (stereo partly drawn)	-84.2% (active)	-73.9% (active)	-45.9% (active)	-88.3% (active)	-81% (active)	-97% (active)			-92.9% (active)	-95.6% (active)	-66.8% (active)			-87% (active)	-83.6% (active)		-58.3% (active)	-81.7% (active)	-62.9% (active)
O=C(CF)N(O)c1ccc(/C=C/c2ccccc2)cc1	-22.9% (active)	71.4%	82.9%	70.9%	94.9%	67.4%		82.6%	70.8%	65.6%	44.1%			60.6%	36.4%	68.8%	98.5%	13.9%	40.8%
O=[N+]([O-])c1ccc2cnn(CSP(=S)(c3ccccc3)c3ccccc3)c2c1	77.4%	92.9%	55.3%	70.6%	98.2%	127%	9.77% (active)	96.7%	73.1%	90.1%	49.8%	59.3%			73.3%	101%		74.8%	67.5%
N#CC1=C(N)Oc2cc3c(cc2C1c1cccs1)OCO3 (stereo not drawn)	47.6%		40%	-14.9% (active)	21.2%	56.1%	16.2%		52.8%	7.21% (active)	3.49% (active)	26.3%		-26% (active)	36.8%		53.7%	57.4%	35.3%
O=[N+]([O-])c1ccc(/C=C/C=C/c2ccc(S(=O)(=O)F)cc2)c(Cl)c1	99.8%		102%	71.7%	84%	108%		112%		98%	104%	99.9%	86.1%	83.8%	98.6%			102%	104%
CCOC(=O)c1cnc(SCc2ccc(Cl)c(Cl)c2)nc1N1CC1	75.6%		68.6%	43.1%	66.2%	71.9%	24.1%	82.9%	53.6%	74.6%	25.2%	64.9%		36.7%	50%	67.8%	69.7%	44.1%	33.7%
